# Shown are actives, neighbours in structure and some others; about 0.36% of the full set was active somewhere.
# GPT2 inhibitor: inhibitors of human GPT2 alanine aminotransferase; Q8TD30; Recombinant GPT2, coupled pyruvate oxidase/HRP Amplex Red fluorescence; Potency, µM (top dose mostly 57.7 µM), most hits filed as inhibitors; hit rate 0.25% among 100,000; note: nearly all actives have a fitted effect of over 60% in size
# Target sequence (Q8TD30 whole entry, looked up): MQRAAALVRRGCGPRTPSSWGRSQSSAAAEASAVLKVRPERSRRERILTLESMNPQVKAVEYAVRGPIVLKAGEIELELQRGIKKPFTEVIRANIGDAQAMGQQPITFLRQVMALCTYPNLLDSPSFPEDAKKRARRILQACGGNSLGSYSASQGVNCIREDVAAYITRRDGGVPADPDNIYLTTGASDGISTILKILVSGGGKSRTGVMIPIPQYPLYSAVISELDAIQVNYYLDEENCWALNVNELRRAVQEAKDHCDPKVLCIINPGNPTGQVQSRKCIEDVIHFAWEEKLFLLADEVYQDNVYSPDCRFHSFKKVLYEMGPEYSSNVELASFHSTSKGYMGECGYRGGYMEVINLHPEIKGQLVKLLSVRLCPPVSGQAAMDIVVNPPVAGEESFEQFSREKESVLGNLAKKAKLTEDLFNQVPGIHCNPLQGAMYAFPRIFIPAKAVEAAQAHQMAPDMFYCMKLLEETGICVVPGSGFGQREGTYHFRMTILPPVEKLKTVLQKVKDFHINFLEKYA
#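 Fluorescence read-out: pyruvate from GPT2 turnover coupled to pyruvate oxidase, HRP and Amplex Red (0.2mM ThPP, 0.2U/mL PO and HRP, 50uM Amplex final). Substrates 250uM a-KG, 2mM L-alanine; enzyme 10ng/uL; 30 min RT.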
# SNCA expr inhib: SNCA gene expression inhibition | hit rate 0.17% among 140,000 | AID 1671194 | Potency, µM (titrated, usually from 57.2 µM), hits mostly inhibitors | HEK-293 SNCA-luciferase knock-in, luminescence, 24 h; note: nearly all actives have a fitted effect of over 45% in size
# SNCA viab count: reduces viability of HEK-293 SNCA reporter cells | hit rate 0.12% among 150,000 | Potency, µM (doses to about 57.1 µM), hits mostly cytotoxic | HEK-293-SNCA-luc viability, GF-AFC fluorescence, 24 h; note: nearly all actives have a fitted effect of over 30% in size
#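 HEK-293-SNCA-luc cells (1500/well) plated 24 h, then exposed 24 h to a dilution series; GF-AFC added 30 min at 37C, fluorescence 405/540 nm; normalised to medium-only and DMSO wells, Hill fit.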
# A number is an active result; n = inactive; u = inconclusive; x = not tested or not shown; ! = not active in a repeat; [ ] = remark or other dose. Calls come from the whole dose curve; as a rule, active = well fitted curve in the direction sought with a large enough effect; inconclusive = small, poorly fitted or top-dose-only effect, or another doubt; inactive = no such curve, though single readings can be large; an effect the other way counts as inactive or inconclusive.
SMILES,GPT2 inhibitor,SNCA expr inhib,SNCA viab count
CCC(C=C[C@@H]1OC(=O)C=C[C@H]1C)=C[C@H](C)CC=CC(C)=C[C@@H](C)C(=O)[C@@H](C)[C@H](O)[C@@H](C)CC(C)=CC(=O)O,n[2.3 µM],0.16µM,u
Oc1ccccc1CN1CCNc2cc(Nc3ccccc3)ncc2C1,n,n,u
O=C(NCc1ccccc1Cl)c1ccc2oc(-c3cccnc3)nc2c1,n,n,n
Cc1ccc(C)c(OCC(=O)c2ccc3c(c2)N(CCCC(=O)NC2CCCCC2)C(=O)CO3)c1,n,n,18µM
O=C(c1ccc2c(c1)OCO2)N1CCN(c2ccnc3ccnn23)CC1,n,n,n
CN(C)Cc1nnc(C2CC(NC(=O)c3ccc4scnc4c3)C2)n1C (stereo not given),5.6µM!,u,u
CCn1c(CN2CCOCC2)nc2cc(NC(=O)c3cc(OC)c(OC)c(OC)c3)ccc21,x,n,n
C/C=C(\C)C(=O)O[C@H]1C=C(CO)C(=O)[C@H](OC(C)=O)[C@H]1C(C)C,n,x,u
O=C(Nc1ccc(C(=O)N2CCN(c3ccc(F)cc3)CC2)cc1)c1nsc2ccccc12,x,n,n
Oc1ccc(-c2cc3c(cn2)CN(Cc2ccccc2)CCN3)cc1F,n,u,u
O=C1c2cnc(-c3cc4ccccc4o3)nc2OCCN1CC1CC1,u,u,n
Cc1ccc(C)c(OCC(=O)c2ccc3c(c2)N(CCCC(=O)NCC2CC2)C(=O)CO3)c1,n,n,u
CCC(=O)c1c(O)cc(O)cc1O,5µM,n,n
Cc1ccc(Nc2ccnc(N3CCC(NC(=O)Cc4cccc(Cl)c4)CC3)n2)cc1,n,u,u
CC1(C)[C@H]2CC[C@@H](CNC(=O)c3cccc(Br)c3)[C@@H]1C2,n,n,n
O=[N+]([O-])c1cc(-c2nc(-c3ccccc3)no2)ccc1N1CCCCC1,x,10µM,n
O=C(CCC1CCN(c2cc(NC3CC3)ncn2)CC1)Nc1ccccc1,n,u,n
Cc1cccc(N(C)C(=O)Cn2c(N3CCc4ccccc4C3)nc(C)cc2=O)c1,n,u,11µM
CCN(C(=O)c1c(O)c2c(Cl)cccc2n(C)c1=O)c1ccccc1,n,5.4µM,u
CCOc1ccc(-n2nc3ccc(NC(=O)Cc4ccccc4)cc3n2)cc1,x,28µM,28µM
CCc1ccc(-n2c(N3CCN(c4cccc(C)c4C)CC3)nc3ccccc3c2=O)cc1,x,n,n
CCc1ccc(C(=O)Nc2cc(CN3CCN(C)CC3)cc(C(F)(F)F)c2)cc1C#Cc1cnc2ccnn2c1,u,24µM,u
Cc1ccc(Nc2c(-c3ccc(N4CCOCC4)cc3)nc3ncccn23)cc1,x,n,n
COc1cccc(-c2cn3cc(C(=O)N4CCCCC4)nc3s2)c1,n,n,n
COc1cc(O)cc(/C=C/c2cccc(O)c2)c1,n,x,n
SMILES,GPT2 inhibitor,SNCA expr inhib,SNCA viab count
Cc1ccc(-c2nnc(SCc3cccc(C#N)c3)o2)cc1,x,n,n
CCCNC(=O)c1cccc2c1CCN2C(=O)Nc1cccc(C)c1,n,n,n
COc1cc(O)c2c(c1)C1OC1C[C@H](O)[C@H](O)C(=O)/C=C\C[C@H](C)OC2=O (stereo not given in full),n,x,11.9µM
Cc1ccccc1C(=O)N1CCC(C(=O)N2CCC(N3Cc4ccccc4C3=O)CC2)CC1,n,n,n
Cc1nn2c(c1-c1ccccc1Oc1ccccc1)N(Cc1ccc(C(=O)O)cc1)CCC2,n,u,u
COc1ccc(Cn2c(=O)c(C(=O)NCc3ccc(Cl)cc3)nc3cccnc32)cc1,n,n,n
COc1cccc(-c2cn3cc(C(=O)NC4CC4)nc3s2)c1,n,n,n
Cc1nn(C(=O)c2ccccc2)c(C)c1Sc1ccc(Cl)cc1,x,u,20µM
COc1ccc(NC(=O)c2nc3sccn3c2-c2ccc(F)cc2)cc1,u,n,n
CCOC(=O)c1ccc(N2C(=O)c3n[nH]c(-c4cccs4)c3C2c2ccc(C)cc2)cc1 (stereo not given),x,n,n
COCCOc1nc(-c2ccc(Cl)c(Cl)c2)n(-c2ccc(NC(=O)CCl)cc2)n1,n,n,30µM!
CC(Oc1ccc2[nH]nc(/C=C/c3cnn(CCO)c3)c2c1)c1c(Cl)cncc1Cl (stereo not given),n,x,u
Cc1ccc(CN2C(=O)C(=O)c3cc(Br)cc(C)c32)cc1,x,22µM,u
COc1ccc(F)cc1-c1cccc(C(=O)NCCN[S+](=O)([O-])c2cccs2)c1,n,n,n
Cc1ccc(C(=O)N2CCC(Cc3ccc(CN4CCCCC4)cc3)CC2)cn1,n,n,n
O=c1cc(C2=CCOCC2)oc2c(-c3cccc4[nH]ccc34)nccc12,n,n,u
COc1ccc(-c2noc([C@@H]3C[C@H](NS(=O)(=O)c4ccc5ccccc5c4)CN3C)n2)cc1,n,n,n
CCc1ccc(OCCSc2nc3ccccc3n2CC(=O)N2CCCCC2)cc1,x,u,n
O=C(NCC1CCCCC1)C1CN(c2ccnc3ccnn23)C1,n,n,n
C[C@@]12O[C@@H](C[C@]1(O)CO)n1c3ccccc3c3c4c(c5c6ccccc6n2c5c31)CNC4=O,n,u,u
CC(C)Cn1c(=O)c(C(=O)NCC2CC2)nc2cccnc21,n,n,n
O=S(=O)(c1ccc2c(c1)CCC2)N1CCCC1Cc1noc(-c2ccccc2)n1 (stereo not given),n,u,n
CC(C)NC[C@H](O)c1ccc(O)c(O)c1,3.55µM!,n,n
COc1cccc(-c2ccc(C(=O)N3CCC(N[S+](=O)([O-])c4cccc(C(F)(F)F)c4)CC3)cc2)c1,n,n,n[12.5 µM]
O=C(Cc1c[nH]c2ccccc12)N1CCC(c2nc(CCOCC3CCCC3)no2)C1 (stereo not given),n,20µM,n[12.5 µM]
CCCOc1ccc(C2C(=O)N(C3CCCCC3)CC(=O)N2CCC2=CCCCC2)cc1OC (stereo not given),x,n,n
Cc1ccc(-c2cc3c(=O)n(CCNC(=O)c4cc(C5CC5)[nH]n4)ccn3n2)c(C)c1,n,n,n
O=C(NCCCc1ccccc1)c1cn2cc(-c3ccc(F)cc3)sc2n1,n,n,n

# Compound activity: PubChem BioAssay, National Center for Advancing Translational Sciences (NCATS)
